In all, about 1,000 compounds were measured (“relative growth in counter assay (no AraC = 100%, AraC + DMSO = 0%)”: median about -1.1, highest 2% from about 20 on). The list comes from a sample in which the highest values are over-represented; it also holds similar structures and randomly drawn compounds.

The experiment has as its system HEK293FT dCK*-only. Description: relative growth in counter assay (no AraC = 100%, AraC + DMSO = 0%); higher = more growth rescue independent of IKZF1. The settings on record: compound concentration: 5 uM; AraC concentration: 0.3 uM; overnight pretreatment + 4 days AraC. Here is the method:
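Growth recovery screen of the molecular-glue-like (Specs) library. HEK293FT cells expressing a dCK*-IKZF1 fusion (primary) or dCK* alone (counter) were pretreated overnight with compound at 5 uM, then given 0.3 uM AraC for 4 days. Hoechst nuclei were counted by imaging. Primary: normalised to pomalidomide (100%) and DMSO (0%), mean of 2 replicates. Counter: normalised to no-AraC (100%) and AraC+DMSO (0%), single replicate.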
For the compound `COc1ccc(C(=O)Nc2ccc(S(=O)(=O)Nc3ccccn3)cc2)cc1OC`, the “relative growth in counter assay” value was found to be 2.76%. Consider `CCCc1cnc(Nc2cccc(C3CCN(C(=O)[C@@H](N)C(C)O)CC3)n2)s1` (stereo partly drawn), for which the “relative growth in counter assay” value stood at -24.9%.

With `Cn1nccc1/C=C/C(=O)N1CCCC(c2cc3ccccc3c(Nc3nccs3)n2)C1` (stereo not drawn), the “relative growth in counter assay” value was -13.3%. `O=C(Nc1ccc(S(=O)(=O)Nc2ncccn2)cc1)c1ccc(Br)cc1`: the “relative growth in counter assay” value was 1.1%. For `COc1ccc(C(=O)Nc2ccc(S(=O)(=O)Nc3nccc(C)n3)cc2)cc1` the value was -6.7%; for `COc1ccc2[nH]c3nc(SCC(=O)Nc4cccc(F)c4)nnc3c2c1`, -13.9%. For `CC(C)(N)C(=O)N1CCC(c2cccc(Nc3ncc(CC(F)(F)F)s3)n2)CC1` the value was -21.1%; for `Cc1cnc(Nc2cccc(C3CCN(C(=O)C4CCC4)CC3)n2)s1`, -21%; for `CCOC(=O)c1nc[nH]c1C(=O)N1CCOC(c2cccc(Nc3ncc(C)s3)n2)C1` (stereo not drawn), -2.22%. As for `O=C1c2ccc(Oc3ccc(NC(=O)C(F)(F)F)cc3)cc2C(=O)N1c1ccc(O)cc1`, the figure is -3.44%. For `Cc1cc(C)nc(NS(=O)(=O)c2ccc(NC(=O)C(C)Oc3ccccc3F)cc2)n1` (stereo not drawn), the “relative growth in counter assay” value was 5.27%. For `COCC(=O)N1CCOC(c2cccc(Nc3nc(C)cs3)n2)C1` (stereo not drawn) the value was 2.47%; for `COc1cc(NS(=O)(=O)c2ccc(NCc3ccccc3O)cc2)nc(OC)n1`, -0.72%. For `O=C(Nc1ccc(S(=O)(=O)Nc2ncccn2)cc1)Oc1ccccc1` the value was -1.98%.

`CCCc1cnc(Nc2cccc(C3CCN(C(=O)C4CCCCN4CC(=O)O)CC3)n2)s1` (stereo not drawn): the “relative growth in counter assay” value was found to be -19.3%. As for `Cc1ccc(Cl)cc1NC(=O)CSc1nnc2c(n1)[nH]c1ccc(F)cc12`, the figure is -2.7%; as for `Cc1ccc(Oc2ccc3c(c2)C(=O)N(c2ccc(C(N)=O)cc2)C3=O)cc1C`, 3.9%.

Turning to `Nc1ccc(C(=O)N2CCCC2c2cccc(Nc3nccs3)n2)cn1` (stereo not drawn), the “relative growth in counter assay” value came out at -0.6%.

Turning to `Cc1noc(CCC(=O)N2CCOC(c3cccc(Nc4nc(C)c(C)s4)n3)C2)n1` (stereo not drawn), the “relative growth in counter assay” value was 5.54%. Take `CCCc1cnc(Nc2cccc(C3CCN(C(=O)C4CCCCN4CCCO)CC3)n2)s1` (stereo not drawn): the “relative growth in counter assay” value was -21.2%. For `O=C(Nc1ccc(S(=O)(=O)Nc2ccccn2)cc1)c1cc2ccccc2o1` the value was -2.82%. For `Cc1cccc(N2CC(C(=O)Nc3ccc(S(=O)(=O)Nc4ncccn4)cc3)CC2=O)c1C` (stereo not drawn) the value was 2.21%. For `Cc1csc(Nc2cccc(C3CN(C(=O)CCc4nc(C)no4)CCO3)n2)n1` (stereo not drawn) the value was 4.72%; for `CC1CCc2cc(F)ccc2N1C(=O)CSc1nnc2c(n1)[nH]c1ccccc12` (stereo not drawn), 6.61%.

As to `Cc1csc(Nc2cccc(CC3CCN(CC(=O)N(C)C)CC3)n2)n1`, the “relative growth in counter assay” value was 7.9%. For `COc1cccc(OC)c1C(=O)Nc1ccc(S(=O)(=O)Nc2nccc(C)n2)cc1` the value was -1.58%; for `O=C(COc1ccc(F)cc1)N1CCC(c2cccc(Nc3nccs3)n2)CC1`, 6.47%. As to `COc1ccc(N2C(=O)c3ccc(Oc4ccccc4)cc3C2=O)cc1`, the “relative growth in counter assay” value worked out at -22.4%.

For `CC(=O)Oc1cccc(N2C(=O)c3ccc(Oc4ccc(N)cc4)cc3C2=O)c1`, the “relative growth in counter assay” value amounted to -2.02%. As for `O=C(/C=C/c1ccccc1)N1CCCC1c1csc(Nc2ccccn2)n1` (stereo not drawn), the figure is -3.28%. Regarding `Cc1ccc(C)c(OCCCC(=O)Nc2ccc(S(=O)(=O)Nc3ncccn3)cc2)c1`, the “relative growth in counter assay” value was -2.63%. Consider `Cc1cc(C)c2[nH]c3nc(SCC(=O)Nc4ccc(Cl)cc4)nnc3c2c1`, for which the “relative growth in counter assay” value came out at -17.9%. Consider `CCCc1cnc(Nc2cccc(C3CCN(C(=O)C(C)(C)NC(=O)COC)CC3)n2)s1`, for which the “relative growth in counter assay” value was -2.68%.

Take `CC(=O)Nc1ccc(S(=O)(=O)Nc2ccccn2)cc1`: the “relative growth in counter assay” value is -7.51%. For `Cc1cc(NS(=O)(=O)c2ccc(NC(=O)c3ccccc3)cc2)nc(C)n1` the value was 0.4%; for `Cc1cc(C)nc(NS(=O)(=O)c2ccc(Nc3nc(-c4ccc(Cl)cc4)cs3)cc2)n1`, -7.62%. Regarding `COc1ccc(NC(=O)CN2CCC(c3cccc(Nc4nc(C)cs4)n3)CC2)cc1`, the “relative growth in counter assay” value was 13.8%. As for `O=C(/C=C/c1ccco1)N1CCCC(c2csc(Nc3ccccn3)n2)C1` (stereo not drawn), the figure is 11.1%; as for `CCN1CC(C(=O)N2CCC(c3cccc(Nc4ncc(C)s4)n3)CC2)CC1=O` (stereo not drawn), -1.29%.

Consider `Cc1ccc(CC(=O)N2CCOC(c3cccc(Nc4nccs4)n3)C2)cc1C` (stereo not drawn), for which the “relative growth in counter assay” value is -4.97%. With `COCC(C)NC(=O)CN1CCC(c2cccc(Nc3ncc(C)s3)n2)CC1` (stereo not drawn), the “relative growth in counter assay” value was -1.08%. Turning to `Cc1cc(C)nc(NS(=O)(=O)c2ccc(NS(=O)(=O)/C=C/c3ccccc3)cc2)n1`, the “relative growth in counter assay” value worked out at 5.62%. For `COc1ccc(Cl)cc1NC(=O)CSc1nnc2c(n1)[nH]c1ccc(F)cc12` the value was 5.27%; for `CCCOc1ccccc1C(=O)Nc1ccc(S(=O)(=O)Nc2nc(C)cc(C)n2)cc1`, 2.83%. In the case of `O=C(CN1C(=O)c2ccccc2C1=O)Nc1ccc(S(=O)(=O)Nc2ncccn2)cc1`, the “relative growth in counter assay” value is -1.34%. As for `CC(=O)Nc1ccc(C(=O)Nc2ccc(S(=O)(=O)Nc3nccc(C)n3)cc2)cc1`, the figure is -3.58%; as for `CC(=O)Nc1ccc(-c2csc(Nc3cccc(C)n3)n2)cc1`, 5.34%; as for `Cc1ccnc(NS(=O)(=O)c2ccc(NC(=O)c3ccc(-c4ccccc4)cc3)cc2)n1`, 0.76%. For `Cc1cc(C)nc(NS(=O)(=O)c2ccc(NC(=O)CCN3C(=O)c4ccccc4C3=O)cc2)n1` the value was -7.05%. For `CC1(C)C=C(CC(=O)N2CCOC(c3cccc(Nc4nccs4)n3)C2)CC(C)(C)N1` (stereo not drawn) the value was 6.81%; for `CNC(=O)C(c1cccc(Nc2ncc(C)s2)n1)C1CCN(C(=O)[C@H](CC(C)C)NC(=O)OC(C)(C)C)CC1` (stereo partly drawn), 8.97%; for `Cc1cc(C)nc(NS(=O)(=O)c2ccc(NC(=O)CSc3nccn3C)cc2)n1`, 2.1%.

With `COc1ccc(CCC(=O)N2CCOC(c3cccc(Nc4nc(C)cs4)n3)C2)cc1` (stereo not drawn), the “relative growth in counter assay” value stood at 19.5%.

(Values after the supplement of paper PMC12340641.)
